Experimental data as given in PubChem BioAssay (EPA / NIEHS).
Activity calls are given as the source filed them. The calls were made as follows: active = hit-call score of the fitted dose curve at least 0.9, where 1 is the maximum; inactive = score below 0.9.

What was measured:
[1] = APR_HepG2_P-H2AX_72hr: Apredica 72-hour HepG2 Assay for H2AX Phosphorylation (AID 2282916); settings: imaging, actives raise or lower the signal;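 also: phospho-histone H2A.x immunostain intensity per cell marking DNA damage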
In short: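 HepG2 human liver cells were exposed for 72 hr to compounds at 0.39–200 uM (10 concentrations, duplicate per plate) in 0.5% v/v DMSO. Fixed, permeabilized cells were immunolabeled for phospho-histone H2A.x with Hoechst 33342 and imaged by HCS fluorescence; bidirectional fit versus DMSO.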

[2] = APR_HepG2_MitoMembPot_72hr: Apredica 72-hour HepG2 Assay for Mitochondrial Membrane Potential (AID 2282917); settings: imaging, actives raise or lower the signal
In short: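 Membrane potential read by MitoTracker Red CMXRos (250 nM, 30 min, pre-fixation) fluorescence imaging of HepG2 after 72 hr exposure. Ten concentrations, 0.39–200 uM, duplicate wells, 0.5% DMSO; fitted in both directions against DMSO baseline.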

[3] = APR_HepG2_MitoticArrest_72hr: Apredica 72-hour HepG2 Assay for Mitotic Arrest (AID 2282918); settings: high-content imaging, actives raise or lower the signal
In short: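 HepG2 cells treated 72 h at 0.39–200 uM, 0.5% DMSO final; formaldehyde-fixed, stained with Hoechst 33342 and phospho-histone H3 antibody, imaged by high-content fluorescence; bidirectional fit versus DMSO.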

[4] = APR_HepG2_MicrotubuleCSK_72hr: Apredica 72-hour HepG2 Assay for Microtubule CSK Stabilty (AID 2282919); settings: HepG2 microtubule cytoskeleton, high-content imaging, actives raise or lower the signal
In short: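 Read-out is tubulin fluorescence intensity from high-content imaging of HepG2 cells, with nuclei identified by Hoechst 33342. Treatment lasts 72 h at 0.39–200 uM, and curves are fitted bidirectionally against the DMSO negative control.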

[5] = APR_HepG2_StressKinase_72hr: Apredica 72-hour HepG2 Assay for Stress Kinase (AID 2282921); settings: HepG2 stress kinase (phospho-c-Jun) imaging, actives raise or lower the signal
In short: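 Cells were exposed for 72 h to ten concentrations (0.39–200 uM, duplicate) at 0.5% v/v DMSO final, then fixed with 3.7% formaldehyde, permeabilized and immunostained for phospho-c-Jun (Cy3 secondary) with Hoechst nuclear counterstain.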

[6] = APR_HepG2_StressKinase_24hr: Apredica 24-hour HepG2 Assay for Stress Kinase (AID 2282922); settings: HepG2 stress kinase (phospho-c-Jun) imaging, actives raise or lower the signal
In short: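 HepG2, 24 hr dosing, 0.39–200 uM in duplicate, 0.5% DMSO; formaldehyde fix (3.7%), 0.5% Triton X-100; anti-phospho-c-Jun + Cy3 secondary, Hoechst counterstain; ArrayScan imaging; bidirectional curve fit vs DMSO baseline.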

[7] = APR_HepG2_MitoMass_72hr: Apredica 72-hour HepG2 Assay for Mitochondrial Mass (AID 2282924); settings: high-content imaging, actives raise or lower the signal;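 also: MitoTracker Red CMXRos stain intensity per cell imaged as mitochondrial mass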
In short: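 HepG2, 72 hr cmpd, 10 conc 0.39–200 uM in dup, DMSO 0.5% v/v. MitoTracker Red CMXRos 250 nM 30 min pre-fix; formaldehyde 3.7% fix 30 min RT. HCS imaging, gain/loss fit vs DMSO.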

[8] = APR_HepG2_NuclearSize_72hr: Apredica 72-hour HepG2 Assay for Nuclear Size (AID 2282925); settings: high-content imaging, actives raise or lower the signal
In short: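 HepG2; cpd 0.39–200 uM, 10 conc, duplicate; 72 h; DMSO 0.5% v/v; fix 3.7% formaldehyde 30 min RT; Triton permeabilization; Hoechst 2 ug/mL; HCS imaging 20x; nuclear diameter; gain/loss fit vs DMSO.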

[9] = biological target: CCAAT/enhancer-binding protein beta (Homo sapiens) (UniProt P17676); assay: ATG_C_EBP_CIS: Attagene CIS-FACTORIAL HepG2 Assay for human CCAAT/Enhancer Binding Protein (C/EBP) beta (AID 2282927); settings: HepG2 Attagene cis-factorial transcription factor reporter; actives raise or lower the signal
In short: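 Endogenous C/EBPb-driven reporter transcripts measured in transfected human HepG2 cells at 24 h via RT-PCR and capillary electrophoresis of labelled fragments. Activity fitted in both directions relative to DMSO baseline.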

[10] = ATG_CMV_CIS: Attagene CIS-FACTORIAL HepG2 Assay for human CMV (Internal Marker) (AID 2282928); settings: HepG2 CMV promoter reporter, transcription factor profiling; actives raise or lower the signal;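 also: endpoint acts as a background internal control marker rather than a target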
In short: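 HepG2 cells transiently transfected with multiple cis-regulated reporter units; 24 h compound exposure. Reporter mRNA quantified by RT-PCR, 6-FAM primer-extension labeling, HpaI digestion and capillary electrophoresis; bidirectional fitting against DMSO baseline.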

[11] = ATG_DR4_LXR_CIS: Attagene CIS-FACTORIAL HepG2 Assay for human Liver X Receptor (LXR), DR4 submotif (AID 2282929); settings: HepG2 Attagene DR4 cis-reporter, mRNA transcription; actives raise or lower the signal
In short: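 HepG2 cells transiently transfected with cis-promoter-driven multiplexed reporter units (DR4 element) were dosed for 24 h. Reporter mRNA was quantified by RT-PCR, fluorescent primer extension, HpaI digestion and capillary electrophoresis; bidirectional fitting versus DMSO baseline.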

[12] = biological target: Aryl hydrocarbon receptor (Homo sapiens) (UniProt P35869); assay: ATG_Ahr_CIS: Attagene CIS-FACTORIAL HepG2 Assay for human Aryl Hydrocarbon Receptor (Ahr) (AID 2282930); settings: HepG2 AhR cis-factorial reporter transcription; actives raise or lower the signal
In short: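 Reporter mRNA levels, quantified by RT-PCR and fluorescent capillary electrophoresis, reflect endogenous AhR transcriptional activity in HepG2 cells carrying transfected cis-promoter reporter constructs. Readout at 24 h post-dose; gain or loss fitted against DMSO baseline.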

[13] = ATG_AP_1_CIS: Attagene CIS-FACTORIAL HepG2 Assay for human Activator Protein 1 (AP-1) (AID 2282931); settings: HepG2 Attagene cis-factorial AP-1 reporter mRNA; actives raise or lower the signal
In short: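 HepG2 cells transiently transfected with cis-element-driven multiplex reporter units; 24 h compound exposure. Reporter mRNA quantified by RT-PCR, FAM-labelled fragments resolved by capillary electrophoresis; bidirectional fit versus DMSO baseline.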

[14] = ATG_AP_2_CIS: Attagene CIS-FACTORIAL HepG2 Assay for human Activator Protein 2 (AP-2) (AID 2282932); settings: HepG2 AP-2 cis-reporter, Attagene transcription factor profiling; actives raise or lower the signal
In short: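 Step one: transient transfection of HepG2 with reporter transcription units. Step two: 24 h chemical exposure. Step three: RNA extraction, RT-PCR, labelled fragment analysis by capillary electrophoresis; DMSO serves as baseline.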

[15] = ATG_BRE_CIS: Attagene CIS-FACTORIAL HepG2 Assay for human Bone Morphogenetic Protein (BMP) Response Element (BRE) (AID 2282933); settings: HepG2 BMP response element reporter, Attagene transcription factor profiling; actives raise or lower the signal
In short: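 Read-out: reporter mRNA induction quantified by RT-PCR and capillary electrophoresis after 24 h chemical exposure of transfected HepG2 cells. Endogenous factor activity on the BMP response element; gain or loss fitted against DMSO baseline.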

[16] = biological target: Transcription factor E2F1 (Homo sapiens) (UniProt Q01094); assay: ATG_E2F_CIS: Attagene CIS-FACTORIAL HepG2 Assay for human E2F Transcription Factor 1 (AID 2282935); settings: HepG2 Attagene cis-reporter, E2F reporter RNA transcripts; actives raise or lower the signal
In short: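 Total RNA from 24 h-treated, reporter-transfected HepG2 cells undergoes DNase I treatment, oligo(dT) reverse transcription, PCR and 6-FAM primer extension before capillary electrophoresis.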

[17] = ATG_CRE_CIS: Attagene CIS-FACTORIAL HepG2 Assay for human cAMP Responsive Element (CRE) binding protein 3 (AID 2282926); settings: HepG2 CRE cis-reporter, Attagene multiplexed mRNA; actives raise or lower the signal
In short: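 HepG2 cells transiently transfected with cis-element-driven multiple reporter transcription units; CRE reporter mRNA measured 24 h after dosing by RT-PCR, 6-FAM labelling, HpaI digestion and capillary electrophoresis. Bidirectional fit versus DMSO baseline.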

[18] = biological target: Retinoic acid receptor alpha (Homo sapiens) (UniProt P10276); assay: ATG_DR5_RAR_CIS: Attagene CIS-FACTORIAL HepG2 Assay for human Retinoic Acid Receptor Alpha (RARE), DR5 submotif (AID 2282934); settings: HepG2 Attagene cis-factorial RARE DR5 reporter, mRNA; actives raise or lower the signal
In short: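 Reporter transcripts from a DR5-regulated unit, measured via RT-PCR plus capillary electrophoresis, reflect endogenous RAR activity in transiently transfected human HepG2 liver cells. Exposure lasted 24 h; gain or loss of signal scored against DMSO.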

Sequence of CCAAT/enhancer-binding protein beta (Homo sapiens) (P17676 whole entry, looked up, the tested form may be a part): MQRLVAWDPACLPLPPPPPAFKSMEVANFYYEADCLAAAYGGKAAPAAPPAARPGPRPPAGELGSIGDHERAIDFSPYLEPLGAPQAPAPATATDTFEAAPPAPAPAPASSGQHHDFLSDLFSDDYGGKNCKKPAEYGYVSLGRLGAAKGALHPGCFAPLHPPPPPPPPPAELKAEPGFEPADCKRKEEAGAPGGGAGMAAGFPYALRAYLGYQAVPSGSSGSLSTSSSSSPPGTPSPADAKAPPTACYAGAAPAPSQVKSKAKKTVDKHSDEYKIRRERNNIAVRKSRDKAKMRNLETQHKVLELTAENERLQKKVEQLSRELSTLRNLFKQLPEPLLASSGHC
Sequence of Aryl hydrocarbon receptor (Homo sapiens) (P35869 whole entry, looked up): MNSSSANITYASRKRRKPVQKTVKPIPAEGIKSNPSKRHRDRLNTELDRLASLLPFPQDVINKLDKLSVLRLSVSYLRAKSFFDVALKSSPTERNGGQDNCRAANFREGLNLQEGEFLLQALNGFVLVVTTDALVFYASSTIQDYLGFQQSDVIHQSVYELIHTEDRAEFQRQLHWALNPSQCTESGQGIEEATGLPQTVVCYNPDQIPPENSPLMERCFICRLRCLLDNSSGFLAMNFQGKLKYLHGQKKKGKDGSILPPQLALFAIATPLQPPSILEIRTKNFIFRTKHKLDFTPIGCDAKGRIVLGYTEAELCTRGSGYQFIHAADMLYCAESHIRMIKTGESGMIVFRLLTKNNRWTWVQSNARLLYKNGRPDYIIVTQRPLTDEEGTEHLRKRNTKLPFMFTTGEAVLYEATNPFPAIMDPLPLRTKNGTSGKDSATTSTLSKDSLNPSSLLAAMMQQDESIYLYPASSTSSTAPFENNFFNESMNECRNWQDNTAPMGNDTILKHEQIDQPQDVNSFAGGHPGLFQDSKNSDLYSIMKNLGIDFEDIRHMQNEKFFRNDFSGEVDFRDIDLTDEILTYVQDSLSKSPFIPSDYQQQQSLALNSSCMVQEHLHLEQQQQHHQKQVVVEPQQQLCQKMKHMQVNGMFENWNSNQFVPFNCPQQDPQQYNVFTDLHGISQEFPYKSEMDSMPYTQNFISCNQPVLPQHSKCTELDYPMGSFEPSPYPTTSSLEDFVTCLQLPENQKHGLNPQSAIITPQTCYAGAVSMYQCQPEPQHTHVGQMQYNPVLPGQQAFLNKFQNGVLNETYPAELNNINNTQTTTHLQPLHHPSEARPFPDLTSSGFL
Sequence of Retinoic acid receptor alpha (Homo sapiens) (P10276 whole entry, looked up): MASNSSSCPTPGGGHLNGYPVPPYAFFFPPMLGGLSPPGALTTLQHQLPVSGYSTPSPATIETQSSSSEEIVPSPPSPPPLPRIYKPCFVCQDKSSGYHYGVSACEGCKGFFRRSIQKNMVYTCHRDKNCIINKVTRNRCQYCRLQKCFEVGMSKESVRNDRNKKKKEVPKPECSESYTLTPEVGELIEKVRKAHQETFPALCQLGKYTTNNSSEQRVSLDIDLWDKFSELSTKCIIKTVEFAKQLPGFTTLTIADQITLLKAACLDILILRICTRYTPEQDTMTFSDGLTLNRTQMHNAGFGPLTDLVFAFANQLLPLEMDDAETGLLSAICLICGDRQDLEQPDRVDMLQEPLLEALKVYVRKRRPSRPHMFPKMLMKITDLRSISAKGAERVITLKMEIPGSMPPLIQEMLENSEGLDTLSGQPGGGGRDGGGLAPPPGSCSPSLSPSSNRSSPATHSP
Sequence of Transcription factor E2F1 (Homo sapiens) (Q01094 whole entry, looked up): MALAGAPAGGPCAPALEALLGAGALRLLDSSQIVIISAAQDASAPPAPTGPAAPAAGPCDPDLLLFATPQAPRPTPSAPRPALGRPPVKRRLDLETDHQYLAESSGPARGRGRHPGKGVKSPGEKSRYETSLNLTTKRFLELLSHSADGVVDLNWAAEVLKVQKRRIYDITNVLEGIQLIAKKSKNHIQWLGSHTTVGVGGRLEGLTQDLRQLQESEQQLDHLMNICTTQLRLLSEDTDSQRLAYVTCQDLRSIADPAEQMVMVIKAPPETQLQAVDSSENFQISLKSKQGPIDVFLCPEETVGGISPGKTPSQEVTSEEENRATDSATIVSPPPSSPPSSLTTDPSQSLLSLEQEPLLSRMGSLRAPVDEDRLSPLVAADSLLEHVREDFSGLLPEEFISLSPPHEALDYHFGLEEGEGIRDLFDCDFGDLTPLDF

| Structure (SMILES) | outcome [1] | AC50 [2] | outcome [3] | outcome [4] | outcome [5] | outcome [6] | outcome [7] | outcome [8] | outcome [9] | outcome [10] | outcome [11] | outcome [12] | outcome [13] | outcome [14] | outcome [15] | outcome [16] | outcome [2] | outcome [17] | outcome [18] |
| --- | --- | --- | --- | --- | --- | --- | --- | --- | --- | --- | --- | --- | --- | --- | --- | --- | --- | --- | --- |
| CCNc1nc(NC(C)C)nc(SC)n1 | inactive | 59.6 µM (active) | inactive | inactive | inactive | inactive | inactive | inactive | inactive | inactive | inactive | inactive | inactive | inactive | inactive | inactive |  |  |  |
| O=C(O)C(F)(F)C(F)(F)C(F)(F)C(F)(F)C(F)(F)F | inactive |  | inactive | inactive | inactive | inactive | inactive | inactive | inactive | inactive | inactive | inactive | inactive | inactive | inactive | inactive | inactive | inactive | inactive |
| Cc1ccc(O)c(C)c1 | inactive |  | inactive | inactive | inactive | inactive | inactive | inactive | inactive | inactive | inactive | inactive | inactive | inactive | inactive | inactive | inactive | inactive | inactive |
